PubChem BioAssay
For some of these results: Results with a measured potency or affinity are listed apart. Calls of active or inactive are those of the source. Unless noted, how the calls were made is not given here.

What was measured:
[1] = antimalarial activity against Dd2 strain (AID 2302;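 active means growth inhibition above 50% at the single 2 µM test dose, taken to imply half-maximal potency below 2 µM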;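 further: 0% = DMSO untreated growth and 100% = chloroquine plus artemisinin killed control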); conditions: P. falciparum Dd2 in RBCs, LDH growth readout, 72 h; at 2 µM; stronger effect = higher value
[2] = HepG2 cytotoxicity, primary screen, cytotoxicity control for P. falciparum antimalarial project, cell-based, ATP luminescence (AID 2303;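 active means inhibition above 50%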;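 further: 0% = DMSO wells and 100% = digitonin-killed cells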); conditions: HepG2 viability, 24-48 h, at 10 µM, stronger effect = higher value
[3] = molecular target: L-lactate dehydrogenase (Plasmodium falciparum (isolate CDC / Honduras)) (UniProt Q27743); assay: PfLDH activity inhibition – cell lysate, 3D7 strain, counter-screen for P. falciparum growth inhibition project (AID 2304);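 further: 0% = vehicle and 100% = reference inhibitor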; conditions: P. falciparum 3D7 crude extract, LDH APAD/NBT absorbance; at 2 µM; stronger effect = higher value
[4] = inhibition of 3D7 malaria parasite growth – strain 3D7 (AID 2306);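 further: 0% = DMSO wells and 100% = chloroquine plus artemisinin control wells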; conditions: P. falciparum 3D7 erythrocytic growth, LDH absorbance, 72 h; at 2 µM; stronger effect = higher value
[5] = molecular target: Calcium-dependent protein kinase 1 (Plasmodium falciparum (isolate 3D7)) (UniProt P62344); assay: PfCDPK1 kinase inhibitors, biochemical, TCAMS library (AID 1159585; cut-off not given, nearly all actives have IC50 up to about 0.98 µM;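 further: inhibitors leave more ATP so luminescence rises with inhibition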); conditions: recombinant PfCDPK1, Kinase-Glo ATP depletion luminescence
[6] = molecular target: Plasmodium falciparum protein kinase 6 (PK6, PF3D7_1337100) (UniProt Q8IDW1); assay: PfPK6 kinase inhibitors, biochemical, TCAMS library (AID 1159586); conditions: recombinant PfPK6, Kinase-Glo ATP depletion luminescence
[7] = molecular target: Protein kinase 7 (PK7), Plasmodium falciparum 3D7 (PF3D7_0213400) (UniProt Q7YTF7); assay: inhibition of Plasmodium PK7 catalytic activity – biochemical, TCAMS antimalarial set, Kinase-Glo luminescence (AID 1159587); conditions: recombinant PfPK7, Kinase-Glo ATP depletion luminescence
[8] = molecular target: Calcium-dependent protein kinase 4 (Plasmodium falciparum (isolate 3D7)) (UniProt Q8IBS5); assay: PfCDPK4 kinase inhibitors, biochemical, TCAMS library (AID 1159588; cut-off not given, nearly all actives have IC50 up to about 0.91 µM); conditions: recombinant PfCDPK4, Kinase-Glo ATP depletion luminescence
Sequence of Calcium-dependent protein kinase 4 (Plasmodium falciparum (isolate 3D7)) (Q8IBS5 whole entry, looked up): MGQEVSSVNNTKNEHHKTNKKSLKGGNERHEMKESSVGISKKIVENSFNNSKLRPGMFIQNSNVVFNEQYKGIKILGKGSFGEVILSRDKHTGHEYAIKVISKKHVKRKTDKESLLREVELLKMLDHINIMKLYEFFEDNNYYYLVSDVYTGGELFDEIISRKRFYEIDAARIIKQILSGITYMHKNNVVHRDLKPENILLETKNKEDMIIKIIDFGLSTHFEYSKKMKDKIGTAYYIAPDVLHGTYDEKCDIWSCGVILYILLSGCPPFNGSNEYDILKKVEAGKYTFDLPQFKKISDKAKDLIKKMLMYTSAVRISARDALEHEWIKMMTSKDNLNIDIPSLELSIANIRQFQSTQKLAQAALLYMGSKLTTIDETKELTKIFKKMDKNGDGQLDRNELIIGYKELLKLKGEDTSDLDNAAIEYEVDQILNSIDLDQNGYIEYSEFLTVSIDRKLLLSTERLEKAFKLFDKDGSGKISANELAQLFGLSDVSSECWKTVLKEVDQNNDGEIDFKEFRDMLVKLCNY

Sequence of Plasmodium falciparum protein kinase 6 (PK6, PF3D7_1337100) (Q8IDW1 1-305): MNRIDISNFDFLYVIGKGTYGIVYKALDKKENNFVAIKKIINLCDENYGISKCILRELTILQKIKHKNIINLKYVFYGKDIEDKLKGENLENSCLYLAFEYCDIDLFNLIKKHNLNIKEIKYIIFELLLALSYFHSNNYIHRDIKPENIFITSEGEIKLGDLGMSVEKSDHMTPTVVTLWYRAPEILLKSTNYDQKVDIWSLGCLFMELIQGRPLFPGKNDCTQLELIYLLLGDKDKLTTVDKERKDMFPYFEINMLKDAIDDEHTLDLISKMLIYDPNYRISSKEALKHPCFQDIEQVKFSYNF
Sequence of L-lactate dehydrogenase (Plasmodium falciparum (isolate CDC / Honduras)) (Q27743 whole entry, looked up): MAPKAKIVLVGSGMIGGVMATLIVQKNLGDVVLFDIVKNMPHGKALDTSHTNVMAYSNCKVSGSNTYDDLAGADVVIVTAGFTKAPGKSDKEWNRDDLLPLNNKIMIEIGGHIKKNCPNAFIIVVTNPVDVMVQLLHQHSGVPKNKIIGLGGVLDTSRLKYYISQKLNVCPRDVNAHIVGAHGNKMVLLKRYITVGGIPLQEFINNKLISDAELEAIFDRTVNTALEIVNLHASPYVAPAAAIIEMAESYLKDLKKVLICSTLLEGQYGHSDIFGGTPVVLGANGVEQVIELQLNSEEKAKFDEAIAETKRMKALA
Sequence of Calcium-dependent protein kinase 1 (Plasmodium falciparum (isolate 3D7)) (P62344 whole entry, looked up): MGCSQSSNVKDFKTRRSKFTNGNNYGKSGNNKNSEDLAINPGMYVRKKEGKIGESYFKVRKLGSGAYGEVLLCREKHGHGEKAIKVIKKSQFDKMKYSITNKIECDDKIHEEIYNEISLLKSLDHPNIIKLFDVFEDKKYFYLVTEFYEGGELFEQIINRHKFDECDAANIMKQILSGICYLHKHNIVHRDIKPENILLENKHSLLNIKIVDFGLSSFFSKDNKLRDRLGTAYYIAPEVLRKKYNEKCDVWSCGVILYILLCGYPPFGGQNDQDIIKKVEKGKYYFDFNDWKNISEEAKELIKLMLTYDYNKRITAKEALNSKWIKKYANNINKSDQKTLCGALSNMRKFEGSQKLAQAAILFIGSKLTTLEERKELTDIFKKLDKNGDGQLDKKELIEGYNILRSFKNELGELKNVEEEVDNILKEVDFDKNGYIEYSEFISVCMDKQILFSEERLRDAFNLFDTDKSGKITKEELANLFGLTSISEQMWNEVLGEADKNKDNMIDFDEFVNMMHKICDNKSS
Sequence of Protein kinase 7 (PK7), Plasmodium falciparum 3D7 (PF3D7_0213400) (Q7YTF7 1-343): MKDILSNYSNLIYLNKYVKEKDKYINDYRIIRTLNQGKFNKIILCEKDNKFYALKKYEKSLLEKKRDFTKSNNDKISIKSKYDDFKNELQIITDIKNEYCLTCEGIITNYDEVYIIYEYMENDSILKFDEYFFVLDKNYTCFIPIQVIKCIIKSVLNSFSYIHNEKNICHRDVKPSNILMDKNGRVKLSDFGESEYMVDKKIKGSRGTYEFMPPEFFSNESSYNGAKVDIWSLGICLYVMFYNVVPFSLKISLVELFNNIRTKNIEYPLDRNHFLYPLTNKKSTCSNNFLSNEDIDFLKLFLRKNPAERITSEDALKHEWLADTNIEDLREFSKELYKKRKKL

CC(C)Cc1ccc(N2CCN(CCCCNC(=O)c3ccc(NC(=O)c4cc(C(F)(F)F)cc(C(F)(F)F)c4)cc3)CC2)cc1
inactive: inhibition [2] 15% | inhibition [3] -3% | outcome [5] | outcome [6] | outcome [7] | outcome [8]
active: growth inhibition [1] 100% | growth inhibition [4] 100%

COc1cccc2c(NN=Cc3cccc(F)c3)ccnc12
inactive: growth inhibition [1] 44% | inhibition [2] 12% | inhibition [3] 5% | outcome [5] | outcome [6] | outcome [7] | outcome [8]
active: growth inhibition [4] 99%

CCN(CC)Cc1cc(Nc2c3ccc(Cl)cc3nc3cccc(OC)c23)ccc1O
inactive: inhibition [2] 8% | inhibition [3] -3% | outcome [5] | outcome [6] | outcome [7] | outcome [8]
active: growth inhibition [1] 98% | growth inhibition [4] 101%

COc1ccccc1C(C)NCC(=O)Nc1ccccc1Sc1ccccc1 (stereo not given)
active: growth inhibition [4] 89%
inactive: growth inhibition [1] 7% | inhibition [2] -7% | inhibition [3] -1% | outcome [5] | outcome [6] | outcome [7] | outcome [8]

Cc1ccc(C(=O)Nc2cccc([N+](=O)[O-])c2)cc1S(=O)(=O)N1CC(C)CC(C)C1 (stereo not given)
active: growth inhibition [4] 100%
inactive: growth inhibition [1] 42% | inhibition [2] 24% | inhibition [3] -1% | outcome [5] | outcome [6] | outcome [7] | outcome [8]

O=C(Nc1cccc(-c2cccc(-c3nc4ccc(F)cc4[nH]3)c2)c1)Nc1ccc2c(c1)OCO2
active: growth inhibition [4] 101%
inactive: growth inhibition [1] 49% | inhibition [2] 30% | inhibition [3] -4% | outcome [5] | outcome [6] | outcome [7] | outcome [8]

COc1cc(C(=O)NC2CCN(Cc3ccccc3)CC2)ccc1-c1cc2cc(Cl)c(Cl)cc2[nH]1
active: growth inhibition [1] 101% | growth inhibition [4] 102%
inactive: inhibition [2] 33% | inhibition [3] 5% | outcome [5] | outcome [6] | outcome [7] | outcome [8]

Clc1ccc2c(NCc3ccccn3)ccnc2c1
active: growth inhibition [1] 99% | growth inhibition [4] 99%
inactive: inhibition [2] 0% | inhibition [3] -4% | outcome [5] | outcome [6] | outcome [7] | outcome [8]

Cc1cc2nc(-c3ccc(/C=C/C(=O)NC4CCN(Cc5ccccc5)CC4)cc3)[nH]c2cc1C
active: growth inhibition [1] 89% | growth inhibition [4] 98%
inactive: inhibition [2] 18% | inhibition [3] -2% | outcome [5] | outcome [6] | outcome [7] | outcome [8]

CCC(N)(C#Cc1ccc(-c2c(C)[nH]c(C)c(Br)c2=O)cc1)CC
active: growth inhibition [1] 96% | growth inhibition [4] 97%
inactive: inhibition [2] 0% | inhibition [3] -1% | outcome [5] | outcome [6] | outcome [7] | outcome [8]

Cc1ccc2[nH]c(-c3ccc(C(=O)NC4CCN(Cc5ccccc5)CC4)cc3)nc2c1C
active: growth inhibition [4] 102%
inactive: growth inhibition [1] 46% | inhibition [2] 22% | inhibition [3] -2% | outcome [5] | outcome [6] | outcome [7] | outcome [8]

CC(=O)Nc1ccc(C(=O)Nc2cccc(-c3cccc(-c4nc5ccc(C(F)(F)F)cc5[nH]4)c3)c2)cn1
inactive: inhibition [2] 8% | inhibition [3] -2% | outcome [5] | outcome [6] | outcome [7] | outcome [8]
active: growth inhibition [1] 97% | growth inhibition [4] 101%

O=C(Nc1ccc(OC2CCN(Cc3ccc(F)cc3)CC2)c(Cl)c1)c1ccccc1
active: growth inhibition [1] 89% | growth inhibition [4] 90%
inactive: inhibition [2] 16% | inhibition [3] -4% | outcome [5] | outcome [6] | outcome [7] | outcome [8]

CCN(C)CCCn1c(N(C)C)nc2cc(-n3cnc4cc(-c5ccc(Cl)cc5)sc4c3=O)ccc21
active: inhibition [2] 83% | growth inhibition [4] 80%
inactive: growth inhibition [1] 12% | inhibition [3] 5% | outcome [5] | outcome [6] | outcome [7] | outcome [8]

Cc1cc(-c2ccc3c(c2)CCN(CCC2CCC(NC(=O)/C=C/c4cccc(Cl)c4)CC2)CC3)on1 (stereo not given)
active: growth inhibition [4] 101%
inactive: growth inhibition [1] 49% | inhibition [2] 16% | inhibition [3] -4% | outcome [5] | outcome [6] | outcome [7] | outcome [8]

O=C(/C=C/c1ccc(Cl)c(Cl)c1)N1CCC(CCN2CCC(c3c[nH]c4cnccc34)CC2)CC1
inactive: inhibition [3] -2% | outcome [5] | outcome [6] | outcome [7] | outcome [8]
active: growth inhibition [1] 100% | inhibition [2] 93% | growth inhibition [4] 101%

COc1c(C2CCN(CCCCNC(=O)c3ccc(NC(=O)c4ccc(C#N)cc4)cc3)CC2)ccc2c1CCCC2
inactive: inhibition [3] 1% | outcome [5] | outcome [6] | outcome [7] | outcome [8]
active: growth inhibition [1] 100% | inhibition [2] 81% | growth inhibition [4] 97%

CC(C)CNc1c2c(nc3cnn(-c4c5c(nc6cn[nH]c46)CCCC5)c13)CCCC2
active: growth inhibition [4] 100%
inactive: growth inhibition [1] -2% | inhibition [2] 7% | inhibition [3] -5% | outcome [5] | outcome [6] | outcome [7] | outcome [8]

Cc1cccc2[nH]c(C3CCN(CC4CCN(C(=O)/C=C/c5ccc(Cl)c(Cl)c5)CC4)CC3)nc12
active: growth inhibition [1] 79% | growth inhibition [4] 100%
inactive: inhibition [2] 46% | inhibition [3] 0% | outcome [5] | outcome [6] | outcome [7] | outcome [8]

O=C(/C=C/c1ccc(Cl)c(Cl)c1)NC1CCC(CN2CCC(c3nc4ccccc4s3)CC2)CC1 (stereo not given)
inactive: growth inhibition [1] 32% | inhibition [3] -4% | outcome [5] | outcome [6] | outcome [7] | outcome [8]
active: inhibition [2] 50% | growth inhibition [4] 87%
